Experimental data taken from the supplement of paper PMC6555819.

Assays:
Test in all cases: PBM binding z-score (relative to random genomic background probes); higher = stronger binding; sequences stand for … in GC…GCGATTGACAGCGTAGAATGAAGG
[1] = test system: RARb homodimer (NR concentration 270 nM)
Outline: (§1)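 Scanned fluorescence from custom Agilent 4×180K protein-binding microarrays was regression-normalized. Binding z-scores use random background probes as reference. Ligand-free nuclear receptor dimers were incubated on the arrays for 1 h and detected with antibodies against each partner (one per run).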

[2] = test system: RARg:RXRa (NR concentration 270 nM, RXRa partner concentration 90 nM)
Outline: as §1

[3] = test system: RARg homodimer (NR concentration 270 nM)
Outline: as §1

[4] = test system: RXRa DBDmut IVT, anti-RXR (DBD mutation: RXRa K156A/R161A, NR concentration 90 nM)
Outline: as §1

[5] = test system: RXRa homodimer (NR concentration 180 nM)
Outline: as §1

[6] = test system: THRa:RXRa (NR concentration 90 nM, RXRa partner concentration 90 nM)
Outline: as §1

[7] = test system: THRa homodimer (NR concentration 90 nM)
Outline: as §1

[8] = test system: VDR:RXRa (NR concentration 270 nM, RXRa partner concentration 90 nM)
Outline: as §1

[9] = test system: VDR homodimer (NR concentration 270 nM)
Outline: as §1

Sequence | PBM binding z-score [1] | PBM binding z-score [2] | PBM binding z-score [3] | PBM binding z-score [4] | PBM binding z-score [5] | PBM binding z-score [6] | PBM binding z-score [7] | PBM binding z-score [8] | PBM binding z-score [9]
CGAACTCGGTCATCCAGGACAGTGAATACATTGA | 1.59 | 2.22 | 2.83 | 0.985 | 0.784 | 2.12 | 0.998 | 2.61 | 1.15
ACTATTAGTTGAGTCGAGGGCAACCGATAGGTTG | 1.2 | 0.788 | 0.802 | 0.52 | 0.607 | 2.3 | 0.603 | 0.728 | 1.05
CTCGTAAGGTCGTGCTCAGGTGAGTATACCAAAC | 2.05 | 3.84 | 2.77 | 2.39 | 2.68 | 4.18 | 2.99 | 2.61 | 1.5
ACTAGTTGATCAGCTGAGGTCACACACAATTCGG | 4.17 | 3.71 | 3.35 | 1.75 | 3.94 | 4.3 | 4.96 | 4.02 | 4.13
CGAACTACGTCAGAACAGGACAGTGAAGGATGAT | -0.0991 | -0.0189 | 0.316 | 0.247 | -0.063 | 0.397 | -0.497 | -0.451 | -0.159
TCATTTAGGTAAATGCTAGGTGAAAGTCCGATCT | 0.541 | 0.116 | 0.0576 | 1.57 | 0.519 | 1.69 | 0.878 | 0.573 | 0.0956
ACTTACGGGTCAACGAGGTTACAGCACGCGTATA | 3.89 | 6.06 | 5.3 | 2.37 | 6.55 | 4.46 | 1.51 | 7.79 | 3.71
GCTAGCAGGCCATTTGGGTCACTGAATGACGGGC | 1.94 | 0.989 | 1.4 | 0.125 | 0.735 | 1.95 | 0.65 | 0.821 | 0.43
TCTTGTGGATCAGCAGGTTAAGAAAGCTGGCCAA | 0.366 | -0.0321 | -0.331 | 0.589 | 0.119 | 0.227 | -0.125 | 0.405 | 0.0128
AGTAAAAGTTCAGGACGAGGTAACGTAAAGCACG | 2.91 | 4.29 | 4.25 | 2.76 | 2.3 | 3.78 | 2.01 | 2.66 | 1.89
CCTAGCAGGCCAGGGGCACTCAAGCATTTCGCTT | -0.0718 | -0.38 | -0.0557 | -1.12 | -0.341 | -0.336 | -1.01 | -0.66 | -0.769
ACTATTAGTTGACTTAGGCCAACCGATACGACGC | 0.826 | 0.899 | 0.91 | 0.805 | 0.539 | 0.898 | 0.912 | 0.432 | 0.435
GCCAGTTGGTCAGTAAAAGGTCACACACCGGTCG | 5.25 | 5.38 | 4.92 | 0.354 | 5.25 | 3.38 | 1.65 | 3.94 | 1.83
TTACCAAGGTGAAGGTCGTTGATCCCTCTGTAGA | 1.7 | 1.29 | 1.32 | 0.0227 | 1.7 | 2.34 | 1.1 | 1.24 | 1.15
TGAATGAGGTTATAAGCTCAGGGAACGTTGCAAA | -0.162 | 1.1 | 0.731 | 0.518 | 1.91 | 1.67 | 0.118 | 0.693 | 0.00669
AGAATGAGGTTACAAAAGATCAGGGAAACGCTTG | 0.449 | 1.86 | 1.58 | 1.16 | 2.44 | 2.6 | -0.0281 | 1.24 | 0.342
TCAAATAGGTAAAGGTGAAAGTCGAACGATATGA | 1.73 | 1.78 | 1.49 | 1.55 | 2.33 | 1.32 | -0.328 | 1.17 | 0.351
CCTTACGGGACACTCCAGGTTATAGCATCGGAGT | 0.585 | 0.478 | 0.691 | 0.129 | 0.276 | 1.84 | 0.457 | -0.0817 | 0.239
CCTGCTAGGTCAACGGTCAGCTAAAGCAGCTCGC | 3.72 | 4.6 | 5.11 | 2.02 | 3.13 | 2.79 | 0.878 | 1.58 | 0.529
ATGTCTAGGTAAAGTTCAGTGAAAGATCGATAGA | 2.59 | 2.12 | 2.62 | 1.25 | 1.5 | 1.17 | 0.000451 | 1.8 | 2.39
GCTGCTAGGTCAACTTATGGTCAGCTAAAGCTCG | 3.76 | 5.26 | 5.44 | 1.75 | 3.1 | 3.33 | 1.45 | 2.04 | 0.364
AGAATGAGGTTATTAATATCAGGGAATTGCGGTC | 0.652 | 1.03 | 0.749 | 1.73 | 1.62 | 2.05 | 0.737 | 1.27 | 1.2
GATACAGGGTCAAGGCCACAGTACGCGTATTGAT | 3.85 | 5.44 | 5.11 | 2.15 | 5.9 | 3.69 | 1.85 | 4.2 | 1.84
TATACAGGGTCAATGGCCAGAGTACGAATGTCGA | 3.21 | 5 | 4.73 | 2.43 | 5.41 | 3.22 | 0.631 | 4.05 | 2.79
CCTATTAGTTGACCATAGGGGCAACCGAAGCTCG | 1.3 | 0.669 | 0.729 | 0.6 | 0.362 | 0.842 | 0.596 | 0.497 | 0.581
ACTCACGGGTCAACGAGGTTATAGCACGCGTATA | 3.5 | 5.72 | 4.98 | 2.83 | 6.42 | 4.03 | 1.03 | 7.63 | 4.51
